# Sampled rows, rich in hits. Any-hit rate of the full collection: about 3%.
# Bfl-1 A1 inh: inhibitors of the anti-apoptotic protein A1, read as caspase activation. MEF A1-2A-BIM cells, Caspase-Glo 3/7 luminescence, 3 h; percent of clofoctol response, vehicle zero. caspase activation, % (concentration not given with the values). hit rate 0.066% among 330,000. AID 2462;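 active means over half of replicate activation scores above 10%, or exactly half above 10 with the replicate mean above 10; inconclusive means replicate mean below 10 yet half the replicates above 10; inactive means over half of replicates below 10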
# NALP1 yeast inh: inhibitors of NALP1 inflammasome in yeast. S. cerevisiae NALP1/ASC/caspase-1 growth, X-gal OD620, 72 h. inhibition, % at 10 µM. hit rate 0.61% among 280,000; in the data active means inhibition mostly above about 24%, no sharp cut-off; inactive means mostly below about 32%
# NALP3 yeast inh: NALP3 inhibition in yeast. AID 2825. hit rate 0.39% among 330,000. Yeast reconstituted NLRP3/ASC/caspase-1, beta-gal luminescence, 24 h. inhibition, % at 10 µM;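 active means inhibition of 50% or more; inactive means inhibition below 50%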;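 further: plate controls were induced DMSO wells for no effect and uninduced yeast grown without galactose for full effect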
# CHT allo act: allosteric activators of human choline transporter CHT; Q9GZV3; CHT-expressing cells, membrane potential dye, choline EC20; hits give high values; LV-AA mutant CHT in HEK293 cells; B-score at 10 µM; hit rate 0.49% among 310,000; AID 488977;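 active means initial fluorescence not abnormally high and integrated response B-score, plate-corrected, over 3 SD above library mean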
# Target sequence (Q9GZV3 whole entry, looked up): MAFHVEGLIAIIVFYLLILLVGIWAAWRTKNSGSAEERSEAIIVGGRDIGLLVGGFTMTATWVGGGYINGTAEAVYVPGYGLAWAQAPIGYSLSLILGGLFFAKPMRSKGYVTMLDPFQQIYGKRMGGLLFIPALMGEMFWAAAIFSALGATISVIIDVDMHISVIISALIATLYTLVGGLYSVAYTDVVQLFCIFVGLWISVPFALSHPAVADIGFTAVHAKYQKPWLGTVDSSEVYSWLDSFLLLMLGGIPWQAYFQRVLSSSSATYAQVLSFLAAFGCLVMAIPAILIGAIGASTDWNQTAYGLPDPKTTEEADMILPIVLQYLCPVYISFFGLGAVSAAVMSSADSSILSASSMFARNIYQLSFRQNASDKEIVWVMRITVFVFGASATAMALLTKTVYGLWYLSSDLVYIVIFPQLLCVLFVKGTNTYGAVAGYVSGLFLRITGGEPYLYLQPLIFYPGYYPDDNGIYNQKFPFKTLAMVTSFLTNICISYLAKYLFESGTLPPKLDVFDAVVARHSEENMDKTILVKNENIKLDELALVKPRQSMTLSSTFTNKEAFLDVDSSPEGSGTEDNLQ
# CHT inh: inhibitors of human choline transporter CHT. Q9GZV3. CHT-expressing cells, membrane potential dye, choline response; hits give low values. B-score at 10 µM. hit rate 0.86% among 310,000. AID 488975;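 active means B-score over 3 SD under the library average, and starting fluorescence ratio not unusually high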;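 further: choline stimulus applied at its EC90 after an EC20 pre-addition; B-score computed on integrated fluorescence ratio after choline addition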
# SUMO Mot1 rescue: SUMOylation pathway inhibition by Mot1-301 growth rescue; S. cerevisiae Mot1-301 growth rescue, ATP luminescence, 38.5C; percent above DMSO median, 100 means doubled; growth rescue, % at 18.8 µM; hit rate 1% among 320,000;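 active means every valid replicate shows activation above 250% relative to neutral control wells; inactive means the rest, any valid replicate at or below 250%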;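 further: OY570 slx delta 5 strain wells were the positive control but not used for scaling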
# Numbers without * were called inactive; i = inactive; ? = inconclusive; / = no result given.
SMILES,Bfl-1 A1 inh,NALP1 yeast inh,NALP3 yeast inh,CHT allo act,CHT inh,SUMO Mot1 rescue
CCOC(=O)c1c(C)[nH]c(C(=O)COC(=O)c2ccc([N+](=O)[O-])o2)c1C,2,/,28,/,/,-8
Cc1ccc(N2C(=O)CC(Sc3cccs3)C2=O)cc1 (centres undefined),0,2,32,i,i,320*
Cc1ccc(-c2ccc(OC(=O)c3ccc(=O)[nH]c3)c(C)c2)cc1,0,0,16,i,i,26
CCSc1ccc(-c2nn(-c3ccccc3)cc2/C=C(/C#N)C(=O)NC)cc1,8.3*,31,/,i,i,188
CCC(C)(C)c1ccc(OCCCC[n+]2ccccc2)c(C(C)(C)CC)c1,-1,20,-8,i,i,290*
CCN(C(=O)CO/N=C/c1ccc(OC)cc1OC)c1c(N)n(Cc2ccccc2)c(=O)[nH]c1=O,0,/,23,/,/,9
CC(C)c1nc2ccccn2c1NC1CCCCC1,2,24*,20,i,i,20
Cc1ccc(C)c(OCCC(=O)N2CCN(S(=O)(=O)c3ccc([N+](=O)[O-])cc3)CC2)c1,0,/,7,/,/,-25
CCN(C(=O)COC(=O)c1cccc(C)c1[N+](=O)[O-])c1c(N)n(Cc2ccccc2)c(=O)[nH]c1=O,/,/,3,/,/,/
Brc1ccccc1OCCNCc1ccccc1,-1,13,31,i,i,-8
Cc1noc(C)c1C(=O)NCCc1c(C)[nH]c2ccccc12,0,8,-9,i,i,296*
Cc1c(NC(=O)c2cccs2)cccc1-c1nc2ccccc2s1,0,28,7,i,i,387*
CCCSc1ccc(-c2nn(-c3ccccc3)cc2/C=C(/C#N)C(=O)N2CCOCC2)cc1,1,15,7,i,i,-11
Cc1ccc(NC(=O)CSC2=NCCN2)cc1,-1,22,0,i,i,272
CCCCCCNC(=O)CC(c1ccccc1)c1cc(Br)ccc1O (centres undefined),0,8,18,i,i,-31
N#C/C(=C\c1ccc(F)c(F)c1)C(=O)NC1CCCCC1,1,60*,3,i,i,0
CC(NS(=O)(=O)c1ccc2c(c1)CC(C)N2C(=O)C1CC1)c1ccccc1 (centres undefined),0,11,10,i,i,747
COc1ccc(N(CC(=O)N/N=C/c2ccccc2OC)S(=O)(=O)c2ccccc2)cc1,1,8,9,i,i,169
CCc1ccc(NC(=O)Cn2c3[n+](c4c(F)c(F)ccc42)CCCCC3)cc1,1,16,-35,i,i,708*
O=S(=O)(Nc1nccs1)c1ccc(F)cc1,1,27*,7,i,i,1
CCCCNCCOCCOc1ccc(Cl)cc1Br,-2,52*,25,i,i,6
O=C(N/N=C/c1cccnc1)c1cc(-c2ccccc2)nc2ccccc12,0,20,22,i,i,-1
Cc1ccsc1C(=O)OCC(=O)N(C)C1CCCCC1,-9,/,22,/,/,-6
Cc1cc(Cl)ccc1Oc1ncc(-c2ccc(Cl)cc2)cn1,0,2,17,i,i,28
O=C(Cc1ccc(Br)cc1)NC1CCN(Cc2ccccc2)CC1,0,16,26,i,i,283*
SMILES,Bfl-1 A1 inh,NALP1 yeast inh,NALP3 yeast inh,CHT allo act,CHT inh,SUMO Mot1 rescue
CC(C)CC(=O)Nc1ccc2c3c(cccc13)CC2,0,14,23,i,i,389*
Cc1cccc(-n2c(=O)c3ccccc3n3c(=S)[nH]nc23)c1C,-1,-8,19,i,i,10
O=C(Cc1ccc(S(=O)(=O)N2CCOCC2)s1)OCc1ccc(Cl)cc1,0,/,-17,/,/,9
O=C(Nc1ccc(Oc2cccnc2)cc1)C1CCN(Cc2cccc(Cl)c2)CC1,0,36*,25,i,i,78
CCOc1cc(CNCC(C)C)cc(Cl)c1OCc1ccccc1,0,36*,31,i,i,/
Cc1onc(-c2c(Cl)cccc2Cl)c1NC(=O)NNc1ccccc1,2,0,0,i,i,-5
CSc1nc(N(C)NC(=O)c2ccc(Cl)cc2)c2ccccc2n1,1,36,9,i,i,334*
Cc1ccc(NS(=O)(=O)c2ccc(-c3cnc(C4CC4)o3)cc2)cc1,1,12,38,i,i,5
COc1ccc(-c2nc(C#N)c(N3CCCCCC3)o2)cc1OC,0,5,17,i,i,348*
Nn1c(SCc2ccc([N+](=O)[O-])cc2)nc2ccccc2c1=O,1,21,17,i,i,26
CCOC(=O)c1ccc(NC(=S)N(CCCN2CCCCC2)Cc2ccco2)cc1,0,44*,6,i,i,-10
Cc1nc(/N=C(\N)NC(=O)c2ccccc2)nc2ccccc12,1,36,24,i,i,10
COc1cc([C@H]2OC[C@H]3[C@@H]2CO[C@@H]3c2ccc(O[C@H]3O[C@H](CO)[C@@H](O)[C@H](O)[C@H]3O)c(OC)c2)ccc1O[C@@H]1O[C@H](CO)[C@@H](O)[C@H](O)[C@H]1O,2,/,5,/,/,67
Cc1ccc(NC(=S)Nc2cc(C(=O)O)ccc2N2CC3CC(C2)c2cccc(=O)n2C3)cc1C (centres undefined),0,37*,21,i,i,2
O=C(CNS(=O)(=O)c1c(F)cccc1F)NC1CCCc2ccccc21 (centres undefined),1,/,11,/,/,7
COc1ccc(S(=O)(=O)N2CCCCCC2)cc1NC(=O)c1ccccc1,-1,2,-2,i,i,309*
O=C(CSc1nc(=O)n2ccccc2n1)NC1CCCCC1,0,/,5,i,i,-2
O=C(Nc1ccc(F)c(Cl)c1)c1ccc2c(c1)OCO2,-6,25,25,i,i,13
CC(C)(C)c1ccc(OCCNC(=S)Nc2ccccc2)cc1,1,30*,10,i,i,-12
CCCn1nnnc1NCc1ccccc1OCC,0,20,14,i,i,13
CCOc1cc(C(=O)OC(C(=O)NC(=O)NC)c2ccccc2)ccc1OCC(=O)N1CCOCC1 (centres undefined),1,/,-11,/,/,39
O=S1(=O)CCOC[C@H](Cc2ccccc2)N1Cc1ccccc1F,0,/,20,i,i,1

# Screens (PubChem BioAssay)
